Targets with a hit are over-represented here; the source holds about 8,800 in all. About 0.5% of all pairs of compound and target were hits. Unmarked numbers belong to inactive results.
Key:
Assay in all cases: log2 fold change, soluble protein after heating vs DMSO (PISA); higher = thermal stabilisation; K562 lysate, 10 uM; active = over 0.2 and 3.5 SD of the protein, either way, in both replicates (recomputed)
[1] = compound: C1=CC=C(C=C1)[C@H](COC2=CC3=C(C=C2)NC(=O)N3)NC(=O)C4=CC=CN(C4=O)CC5=CC(=C(C=C5)F)F
Outline: (§1)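 Pellets of K562 cells were dounce-homogenised in PBS pH 7.4 with 1 mM MgCl2, and the crude extract was held at 1 mg/mL protein for a 30 min treatment with 10 μM compound. Aliquots were heated for 3 min over 48°C-58°C and pooled before NP-40 was added to 0.5% at 4°C. The supernatant from 21,000xg for 90 min was quantified by TMTpro 16plex LC-MS/MS with channel sums equalised. Values are reported from duplicates as log-two fold change in thermal stability relative to solvent controls.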

[2] = compound: CC1=C(SC2=C1C(=N[C@H](C3=NN=C(N32)C)CC(=O)N)C4=CC=C(C=C4)Cl)C
Outline: as §1

[3] = compound: CC1=C2C(=CC=C1)N=C(N(C2=O)C3=CC=CC=C3C)CN4C=NC5=C(N=CN=C54)N
Outline: as §1

[4] = compound: Cc1sc2c(c1C)C(c1ccc(Cl)cc1)=N[C@@H](CC(=O)OC(C)(C)C)c1nnc(C)n1-2
Outline: as §1

[5] = compound: c1ccc([C@@H]2C[C@H]2NC2CCNCC2)cc1
Outline: as §1

UniProt P39687, sequence (P39687 whole entry, looked up): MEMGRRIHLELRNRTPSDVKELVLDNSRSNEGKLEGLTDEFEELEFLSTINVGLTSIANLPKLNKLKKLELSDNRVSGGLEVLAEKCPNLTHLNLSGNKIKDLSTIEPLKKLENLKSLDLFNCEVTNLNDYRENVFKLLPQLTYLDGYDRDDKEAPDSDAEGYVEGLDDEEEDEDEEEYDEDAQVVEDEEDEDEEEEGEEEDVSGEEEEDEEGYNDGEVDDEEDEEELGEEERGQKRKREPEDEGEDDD
UniProt P51649, sequence (P51649 whole entry, looked up): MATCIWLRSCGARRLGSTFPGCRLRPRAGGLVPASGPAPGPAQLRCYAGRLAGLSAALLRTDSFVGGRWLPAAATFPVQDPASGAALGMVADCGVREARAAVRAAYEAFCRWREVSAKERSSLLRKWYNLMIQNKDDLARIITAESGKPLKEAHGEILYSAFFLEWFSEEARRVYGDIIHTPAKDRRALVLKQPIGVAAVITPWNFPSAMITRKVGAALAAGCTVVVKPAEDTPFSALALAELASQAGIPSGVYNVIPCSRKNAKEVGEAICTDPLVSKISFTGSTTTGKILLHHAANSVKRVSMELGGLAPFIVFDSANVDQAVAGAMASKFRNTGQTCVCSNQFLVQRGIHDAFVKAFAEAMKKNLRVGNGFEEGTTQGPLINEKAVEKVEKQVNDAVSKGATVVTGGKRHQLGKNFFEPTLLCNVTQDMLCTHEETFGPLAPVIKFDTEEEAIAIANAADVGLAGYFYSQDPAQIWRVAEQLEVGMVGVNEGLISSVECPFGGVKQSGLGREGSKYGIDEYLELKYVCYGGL
UniProt Q9BXX2, sequence (Q9BXX2 whole entry, looked up): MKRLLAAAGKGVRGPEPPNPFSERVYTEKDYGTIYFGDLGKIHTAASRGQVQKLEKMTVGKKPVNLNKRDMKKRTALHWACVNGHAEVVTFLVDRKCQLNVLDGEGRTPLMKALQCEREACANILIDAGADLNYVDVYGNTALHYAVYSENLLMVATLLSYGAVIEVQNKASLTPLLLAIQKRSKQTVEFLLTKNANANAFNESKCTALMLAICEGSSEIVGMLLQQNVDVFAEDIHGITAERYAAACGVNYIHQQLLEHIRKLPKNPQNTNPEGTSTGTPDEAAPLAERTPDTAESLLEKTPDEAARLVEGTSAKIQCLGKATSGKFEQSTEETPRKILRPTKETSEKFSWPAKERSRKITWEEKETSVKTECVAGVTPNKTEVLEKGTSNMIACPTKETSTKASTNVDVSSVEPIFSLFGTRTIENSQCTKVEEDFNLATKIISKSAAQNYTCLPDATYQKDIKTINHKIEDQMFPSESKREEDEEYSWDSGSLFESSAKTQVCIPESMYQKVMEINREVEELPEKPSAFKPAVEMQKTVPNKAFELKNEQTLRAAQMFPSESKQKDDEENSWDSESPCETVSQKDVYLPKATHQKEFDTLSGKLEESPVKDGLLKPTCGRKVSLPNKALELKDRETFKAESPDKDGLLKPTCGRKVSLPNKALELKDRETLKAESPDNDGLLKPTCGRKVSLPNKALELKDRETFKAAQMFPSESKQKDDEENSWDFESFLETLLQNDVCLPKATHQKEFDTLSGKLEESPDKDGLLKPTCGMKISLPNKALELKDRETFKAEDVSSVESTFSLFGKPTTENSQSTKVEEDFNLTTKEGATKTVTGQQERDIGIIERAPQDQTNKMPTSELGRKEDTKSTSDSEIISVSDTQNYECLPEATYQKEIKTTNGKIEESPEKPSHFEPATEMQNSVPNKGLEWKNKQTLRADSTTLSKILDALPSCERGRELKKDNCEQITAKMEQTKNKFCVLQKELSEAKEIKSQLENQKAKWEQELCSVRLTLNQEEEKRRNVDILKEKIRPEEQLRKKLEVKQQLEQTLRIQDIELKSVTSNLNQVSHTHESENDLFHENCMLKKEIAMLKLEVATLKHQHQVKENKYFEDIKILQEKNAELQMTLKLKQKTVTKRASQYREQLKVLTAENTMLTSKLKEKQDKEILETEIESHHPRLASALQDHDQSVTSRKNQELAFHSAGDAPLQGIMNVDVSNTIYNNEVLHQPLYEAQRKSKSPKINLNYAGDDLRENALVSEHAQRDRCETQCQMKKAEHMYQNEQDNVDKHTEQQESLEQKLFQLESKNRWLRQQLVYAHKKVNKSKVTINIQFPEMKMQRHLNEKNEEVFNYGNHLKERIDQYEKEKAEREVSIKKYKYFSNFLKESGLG
UniProt P07311, sequence (P07311 whole entry, looked up): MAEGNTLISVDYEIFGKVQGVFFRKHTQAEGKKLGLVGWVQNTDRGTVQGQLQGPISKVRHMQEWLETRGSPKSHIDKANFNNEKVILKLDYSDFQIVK
UniProt P78536, sequence (P78536 whole entry, looked up): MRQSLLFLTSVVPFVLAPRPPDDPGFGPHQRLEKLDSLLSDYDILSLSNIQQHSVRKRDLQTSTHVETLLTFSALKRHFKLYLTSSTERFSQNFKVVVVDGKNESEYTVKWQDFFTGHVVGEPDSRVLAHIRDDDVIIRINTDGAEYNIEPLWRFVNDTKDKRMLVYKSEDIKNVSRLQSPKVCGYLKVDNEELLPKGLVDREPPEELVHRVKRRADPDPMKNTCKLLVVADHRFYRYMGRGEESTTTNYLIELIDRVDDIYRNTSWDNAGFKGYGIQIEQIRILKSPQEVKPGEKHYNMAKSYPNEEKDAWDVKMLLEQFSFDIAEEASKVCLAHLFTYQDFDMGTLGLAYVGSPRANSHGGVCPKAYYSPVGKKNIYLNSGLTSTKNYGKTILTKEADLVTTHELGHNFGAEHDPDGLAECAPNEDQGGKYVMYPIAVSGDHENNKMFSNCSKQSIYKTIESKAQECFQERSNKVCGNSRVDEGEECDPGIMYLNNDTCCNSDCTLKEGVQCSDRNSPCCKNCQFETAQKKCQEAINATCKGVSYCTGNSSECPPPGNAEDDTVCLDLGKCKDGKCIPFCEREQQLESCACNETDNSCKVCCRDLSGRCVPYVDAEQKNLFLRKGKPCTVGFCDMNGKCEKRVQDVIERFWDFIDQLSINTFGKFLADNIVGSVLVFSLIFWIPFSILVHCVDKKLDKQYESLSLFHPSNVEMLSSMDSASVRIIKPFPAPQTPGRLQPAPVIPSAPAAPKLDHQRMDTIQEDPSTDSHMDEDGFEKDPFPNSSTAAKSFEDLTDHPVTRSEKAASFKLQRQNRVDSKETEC
UniProt Q5T5U3, sequence (Q5T5U3 whole entry, looked up): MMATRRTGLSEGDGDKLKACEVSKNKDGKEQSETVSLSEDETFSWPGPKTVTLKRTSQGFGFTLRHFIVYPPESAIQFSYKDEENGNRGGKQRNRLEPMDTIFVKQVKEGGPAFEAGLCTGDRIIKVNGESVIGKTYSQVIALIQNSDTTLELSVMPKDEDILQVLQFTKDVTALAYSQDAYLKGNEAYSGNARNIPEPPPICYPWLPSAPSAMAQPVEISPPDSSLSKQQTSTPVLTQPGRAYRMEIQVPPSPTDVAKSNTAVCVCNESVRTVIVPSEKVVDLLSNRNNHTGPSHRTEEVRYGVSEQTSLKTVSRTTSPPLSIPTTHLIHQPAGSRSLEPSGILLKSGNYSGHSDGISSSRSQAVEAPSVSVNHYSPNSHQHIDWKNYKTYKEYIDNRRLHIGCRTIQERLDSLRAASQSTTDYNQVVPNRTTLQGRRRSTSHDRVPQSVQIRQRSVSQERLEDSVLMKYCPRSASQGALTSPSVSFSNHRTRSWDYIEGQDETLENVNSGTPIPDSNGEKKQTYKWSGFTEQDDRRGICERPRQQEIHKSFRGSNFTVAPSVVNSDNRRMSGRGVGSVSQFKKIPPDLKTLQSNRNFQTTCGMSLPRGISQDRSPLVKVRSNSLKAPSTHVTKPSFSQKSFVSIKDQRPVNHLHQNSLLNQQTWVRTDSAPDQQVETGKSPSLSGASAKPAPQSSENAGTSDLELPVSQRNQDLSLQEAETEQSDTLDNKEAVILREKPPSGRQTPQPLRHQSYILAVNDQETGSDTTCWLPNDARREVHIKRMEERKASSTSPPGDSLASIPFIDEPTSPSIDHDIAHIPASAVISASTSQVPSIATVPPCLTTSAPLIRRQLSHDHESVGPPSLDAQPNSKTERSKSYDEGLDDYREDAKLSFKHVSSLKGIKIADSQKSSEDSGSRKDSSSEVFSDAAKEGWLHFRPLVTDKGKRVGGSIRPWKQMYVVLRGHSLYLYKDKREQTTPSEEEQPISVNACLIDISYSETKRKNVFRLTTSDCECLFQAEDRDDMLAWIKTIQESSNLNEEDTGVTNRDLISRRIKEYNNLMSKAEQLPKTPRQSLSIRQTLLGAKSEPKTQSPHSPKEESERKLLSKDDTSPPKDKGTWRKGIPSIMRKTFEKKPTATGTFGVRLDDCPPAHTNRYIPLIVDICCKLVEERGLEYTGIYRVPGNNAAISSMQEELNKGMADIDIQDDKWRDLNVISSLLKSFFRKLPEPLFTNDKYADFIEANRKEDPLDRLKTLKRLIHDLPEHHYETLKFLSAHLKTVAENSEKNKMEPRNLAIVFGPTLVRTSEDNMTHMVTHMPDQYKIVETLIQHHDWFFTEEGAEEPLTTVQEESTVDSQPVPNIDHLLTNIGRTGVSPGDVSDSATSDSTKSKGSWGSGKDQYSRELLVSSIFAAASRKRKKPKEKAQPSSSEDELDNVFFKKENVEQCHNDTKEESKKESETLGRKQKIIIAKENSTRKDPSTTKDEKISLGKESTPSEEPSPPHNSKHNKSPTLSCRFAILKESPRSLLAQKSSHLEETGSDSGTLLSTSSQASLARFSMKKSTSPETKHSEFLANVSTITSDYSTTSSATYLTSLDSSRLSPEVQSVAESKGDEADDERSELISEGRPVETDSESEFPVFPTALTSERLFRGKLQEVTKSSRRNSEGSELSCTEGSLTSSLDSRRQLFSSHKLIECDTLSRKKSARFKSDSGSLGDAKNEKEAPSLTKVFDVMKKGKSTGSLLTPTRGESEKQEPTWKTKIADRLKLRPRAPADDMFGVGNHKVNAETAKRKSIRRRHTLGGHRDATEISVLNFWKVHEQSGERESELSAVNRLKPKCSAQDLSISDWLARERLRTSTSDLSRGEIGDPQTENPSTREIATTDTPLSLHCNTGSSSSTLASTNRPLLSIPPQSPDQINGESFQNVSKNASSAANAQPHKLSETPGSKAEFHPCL

Row | Target | log2 fold change [1] | log2 fold change [2] | log2 fold change [3] | log2 fold change [4] | log2 fold change [5]
1 | ALDH6A1 (UniProt Q02252) | 0.011 | -0.111 | 0 | 0.02 | -0.061
2 | ANXA5 (UniProt P08758) | 0.031 | 0.016 | 0.013 | 0.033 | 0.075
3 | ASB6 (UniProt Q9NWX5) | 0.012 | 0.125 | 0.005 | 0.016 | 0.028
4 | ABCA3 (UniProt Q99758) | 0.112 | 0.038 | 0.006 | -0.01 | -0.005
5 | AK2 (UniProt P54819) | 0.046 | -0.013 | 0.01 | 0.051 | -0.015
6 | AMDHD2 isoform 3 (UniProt Q9Y303) | 0.049 | 0.016 | 0.031 | 0.037 | -0.043
7 | ARMCX5 (UniProt Q6P1M9) | 0.021 | -0.07 | 0.057 | 0.036 | -0.03
8 | ADAMTS5 (UniProt Q9UNA0) | 0.032 | 0.115 | 0 | -0.136 | -0.481 (active)
9 | AMPD3 isoform 4 (UniProt Q01432) | 0.02 | -0.021 | -0.012 | 0.018 | 0.093
10 | ANXA11 (UniProt P50995) | 0.23 (active) | 0.028 | 0.015 | 0.015 | 0.002
11 | ACYP1 (UniProt P07311) | 0.019 | -0.026 | -0.036 | 0.022 | 0.052
12 | ABHD17A isoform 2 (UniProt Q96GS6) | -0.053 | -0.02 | 0.011 | -0.025 | -0.069
13 | ADAM17 (UniProt P78536) | -0.098 | -0.251 (active) | 0.093 | 0.002 | -0.032
14 | AKR1B1 (UniProt P15121) | 0.015 | 0.066 | 0.059 | -0.146 | -0.049
15 | ANAPC7 (UniProt Q9UJX3) | -0.008 | -0.003 | -0.002 | 0.023 | 0.048
16 | ALDH1A1 (UniProt P00352) | -0.032 | 0.006 | -0.028 | -0.011 | 0.045
17 | ARHGAP25 isoform 4 (UniProt P42331) | 0.013 | 0.016 | 0.012 | -0.046 | 0.035
18 | ALDH2 (UniProt P05091) | 0.029 | -0.028 | -0.022 | -0.018 | 0.01
19 | ABCF2 isoform 2 (UniProt Q9UG63) | -0.022 | -0.011 | 0.04 | -0.019 | 0.055
20 | AKAP8L (UniProt Q9ULX6) | 0.011 | -0.005 | -0.001 | 0.018 | -0.02
21 | ACAA1 (UniProt P09110) | -0.004 | 0.007 | -0.005 | 0.046 | -0.003
22 | ABHD16A (UniProt O95870) | -0.011 | 0.008 | 0.07 | 0.059 | 0.028
23 | ACIN1 isoform 5 (UniProt Q9UKV3) | -0.002 | 0.019 | 0.013 | -0.01 | 0.012
24 | ARL8A (UniProt Q96BM9) | 0.038 | -0.02 | -0.157 | 0.093 | 0.1
25 | ALDH18A1 (UniProt P54886) | -0.018 | -0.032 | 0.019 | -0.005 | 0.034
26 | ALG13 (UniProt Q9NP73) | -0.015 | -0.018 | 0.09 | 0.037 | -0.087

Row | Target | log2 fold change [1] | log2 fold change [2] | log2 fold change [3] | log2 fold change [4] | log2 fold change [5]
27 | ALG3 (UniProt Q92685) | 0.002 | -0.006 | 0.048 | -0.035 | -0.127
28 | ARL15 (UniProt Q9NXU5) | 0.02 | -0.005 | 0.018 | -0.009 | 0.269
29 | ASPH (UniProt Q12797) | 0.006 | 0.028 | 0 | -0.045 | 0.026
30 | ALDH5A1 isoform 2 (UniProt P51649) | -0.029 | -0.018 | -0.017 | 0.004 | 0.075
31 | ARMC6 (UniProt Q6NXE6) | -0.046 | -0.012 | -0.017 | 0.003 | 0.043
32 | ANP32A (UniProt P39687) | 0.007 | 0.02 | 0 | 0.07 | -0.033
33 | ACOX1 isoform 2 (UniProt Q15067) | 0.035 | -0.002 | -0.026 | -0.018 | -0.037
34 | ANXA1 (UniProt P04083) | -0.011 | 0.005 | -0.01 | -0.019 | -0.005
35 | ARL1 (UniProt P40616) | 0.094 | 0.023 | 0.051 | -0.026 | 0.026
36 | ACBD6 (UniProt Q9BR61) | 0.014 | 0.019 | -0.009 | -0.045 | -0.022
37 | AIMP1 isoform 2 (UniProt Q12904) | -0.033 | 0.01 | 0.006 | 0.029 | 0.044
38 | ARHGAP21 (UniProt Q5T5U3) | 0.031 | 0.117 | 0.031 | 0.008 | 0.124
39 | ARMCX3 (UniProt Q9UH62) | 0.015 | 0.009 | 0.029 | -0.074 | 0.053
40 | ACACA isoform 4 (UniProt Q13085) | 0.001 | 0.027 | 0.019 | 0.027 | 0.085
41 | ANKRD30B (UniProt Q9BXX2) | -0.098 | 0.112 | 0.042 | -0.125 | -0.407
42 | ABL1 isoform 2 (UniProt P00519) | -0.042 | -0.065 | 0.067 | -0.017 | 0.102
43 | AFF1 isoform 2 (UniProt P51825) | -0.109 | 0.133 | -0.006 | -0.087 | -0.118
44 | AHCYL1 (UniProt O43865) | -0.011 | -0.003 | -0.011 | 0.034 | 0.006
45 | ADRM1 (UniProt Q16186) | -0.005 | 0.007 | -0.001 | -0.026 | 0.016
46 | AGPAT1 (UniProt Q99943) | -0.04 | 0.024 | 0.089 | -0.038 | -0.134
47 | AIMP2 (UniProt Q13155) | -0.028 | 0.021 | 0.013 | 0.036 | 0.041
48 | ACIN1 (UniProt E7EQT4) | 0.04 | 0.015 | 0.037 | 0.032 | -0.118
49 | AGO4 (UniProt Q9HCK5) | 0.014 | 0.022 | 0.001 | -0.011 | -0.07
50 | AK4 (UniProt P27144) | 0.025 | -0.038 | 0.059 | 0.024 | 0.026
51 | AKR1C3 (UniProt P42330) | 0.031 | 0.05 | 0.022 | -0.04 | 0.031
52 | ALG8 (UniProt Q9BVK2) | 0.034 | 0.001 | 0.059 | -0.013 | -0.008
